We go through 34 targets from the supplement of paper PMC10849652.

Targets with a hit are over-represented here; the source holds about 7,900 in all. About 0.6% of all pairs of compound and target were hits. Values without a mark were called inactive.

Sequence of UniProt Q8IZQ5 (Q8IZQ5 whole entry, looked up): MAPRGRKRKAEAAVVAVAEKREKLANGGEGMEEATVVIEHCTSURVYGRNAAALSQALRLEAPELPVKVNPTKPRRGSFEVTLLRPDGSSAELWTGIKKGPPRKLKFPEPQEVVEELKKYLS
Sequence of UniProt Q9BUV8 (Q9BUV8 whole entry, looked up): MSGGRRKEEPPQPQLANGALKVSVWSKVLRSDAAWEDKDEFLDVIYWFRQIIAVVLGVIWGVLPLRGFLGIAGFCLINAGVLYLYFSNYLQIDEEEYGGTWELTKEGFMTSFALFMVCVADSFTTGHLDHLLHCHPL
Sequence of UniProt Q9BY42 (Q9BY42 whole entry, looked up): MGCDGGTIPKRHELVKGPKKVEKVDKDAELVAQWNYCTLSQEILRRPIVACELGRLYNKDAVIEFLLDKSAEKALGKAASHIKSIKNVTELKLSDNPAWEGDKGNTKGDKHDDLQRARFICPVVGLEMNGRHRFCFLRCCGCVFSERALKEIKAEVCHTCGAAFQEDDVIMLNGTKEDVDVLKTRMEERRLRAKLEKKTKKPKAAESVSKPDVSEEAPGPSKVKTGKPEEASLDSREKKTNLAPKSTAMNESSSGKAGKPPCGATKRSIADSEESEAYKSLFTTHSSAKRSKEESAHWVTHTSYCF
Sequence of UniProt Q9NRX5 (Q9NRX5 whole entry, looked up): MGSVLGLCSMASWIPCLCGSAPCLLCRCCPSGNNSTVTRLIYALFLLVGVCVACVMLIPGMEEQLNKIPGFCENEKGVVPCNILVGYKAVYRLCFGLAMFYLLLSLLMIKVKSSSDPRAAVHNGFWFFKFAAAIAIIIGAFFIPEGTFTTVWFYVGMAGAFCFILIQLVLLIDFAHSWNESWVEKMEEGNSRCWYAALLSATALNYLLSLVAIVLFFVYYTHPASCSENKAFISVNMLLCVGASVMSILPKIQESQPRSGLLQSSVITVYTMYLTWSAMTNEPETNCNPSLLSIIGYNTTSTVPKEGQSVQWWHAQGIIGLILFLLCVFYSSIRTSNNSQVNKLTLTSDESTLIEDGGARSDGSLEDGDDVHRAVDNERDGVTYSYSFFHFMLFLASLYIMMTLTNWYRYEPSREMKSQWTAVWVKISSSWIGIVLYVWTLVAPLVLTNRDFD
Sequence of UniProt O43819 (O43819 whole entry, looked up): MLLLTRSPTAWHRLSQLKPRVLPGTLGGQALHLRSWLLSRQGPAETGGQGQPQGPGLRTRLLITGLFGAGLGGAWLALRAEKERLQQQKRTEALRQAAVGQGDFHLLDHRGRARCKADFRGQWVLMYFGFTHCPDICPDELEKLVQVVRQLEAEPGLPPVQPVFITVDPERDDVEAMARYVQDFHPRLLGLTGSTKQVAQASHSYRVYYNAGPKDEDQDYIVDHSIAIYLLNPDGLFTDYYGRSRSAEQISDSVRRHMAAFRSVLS
Sequence of UniProt Q96T51 (Q96T51 whole entry, looked up): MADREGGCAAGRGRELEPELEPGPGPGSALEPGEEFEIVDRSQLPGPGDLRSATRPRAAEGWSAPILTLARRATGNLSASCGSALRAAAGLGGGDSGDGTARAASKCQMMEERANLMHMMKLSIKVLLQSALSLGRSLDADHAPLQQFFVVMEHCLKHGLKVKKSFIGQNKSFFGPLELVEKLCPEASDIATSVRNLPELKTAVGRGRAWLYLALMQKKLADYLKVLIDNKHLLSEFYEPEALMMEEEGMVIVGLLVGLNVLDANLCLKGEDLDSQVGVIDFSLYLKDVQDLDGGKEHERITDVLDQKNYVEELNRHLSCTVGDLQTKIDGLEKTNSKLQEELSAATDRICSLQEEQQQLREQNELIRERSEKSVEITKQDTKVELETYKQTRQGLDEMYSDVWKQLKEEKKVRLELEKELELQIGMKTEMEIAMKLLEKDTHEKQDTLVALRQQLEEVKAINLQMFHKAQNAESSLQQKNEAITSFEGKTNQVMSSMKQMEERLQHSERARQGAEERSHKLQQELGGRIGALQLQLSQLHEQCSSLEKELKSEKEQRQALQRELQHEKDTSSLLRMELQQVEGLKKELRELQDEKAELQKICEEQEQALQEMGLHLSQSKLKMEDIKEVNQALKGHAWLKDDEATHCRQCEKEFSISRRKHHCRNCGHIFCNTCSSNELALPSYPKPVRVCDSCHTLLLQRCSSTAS
Sequence of UniProt Q96EU6 (Q96EU6 whole entry, looked up): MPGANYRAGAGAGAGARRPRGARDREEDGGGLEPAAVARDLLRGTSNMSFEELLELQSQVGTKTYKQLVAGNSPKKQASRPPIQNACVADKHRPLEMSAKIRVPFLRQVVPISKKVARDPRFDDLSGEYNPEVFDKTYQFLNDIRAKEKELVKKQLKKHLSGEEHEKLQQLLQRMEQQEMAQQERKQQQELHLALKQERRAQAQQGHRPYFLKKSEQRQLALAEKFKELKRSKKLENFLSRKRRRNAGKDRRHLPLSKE
Sequence of UniProt Q06609 (Q06609 whole entry, looked up): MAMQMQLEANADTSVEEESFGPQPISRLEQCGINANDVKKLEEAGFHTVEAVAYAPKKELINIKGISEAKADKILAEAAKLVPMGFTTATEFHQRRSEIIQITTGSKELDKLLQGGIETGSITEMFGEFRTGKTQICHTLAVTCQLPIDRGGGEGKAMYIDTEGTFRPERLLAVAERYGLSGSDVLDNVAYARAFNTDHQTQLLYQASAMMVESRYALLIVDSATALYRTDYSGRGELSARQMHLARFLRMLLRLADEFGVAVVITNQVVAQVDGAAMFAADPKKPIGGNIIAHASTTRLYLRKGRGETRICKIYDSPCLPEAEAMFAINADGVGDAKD
Sequence of UniProt P41440 (P41440 whole entry, looked up): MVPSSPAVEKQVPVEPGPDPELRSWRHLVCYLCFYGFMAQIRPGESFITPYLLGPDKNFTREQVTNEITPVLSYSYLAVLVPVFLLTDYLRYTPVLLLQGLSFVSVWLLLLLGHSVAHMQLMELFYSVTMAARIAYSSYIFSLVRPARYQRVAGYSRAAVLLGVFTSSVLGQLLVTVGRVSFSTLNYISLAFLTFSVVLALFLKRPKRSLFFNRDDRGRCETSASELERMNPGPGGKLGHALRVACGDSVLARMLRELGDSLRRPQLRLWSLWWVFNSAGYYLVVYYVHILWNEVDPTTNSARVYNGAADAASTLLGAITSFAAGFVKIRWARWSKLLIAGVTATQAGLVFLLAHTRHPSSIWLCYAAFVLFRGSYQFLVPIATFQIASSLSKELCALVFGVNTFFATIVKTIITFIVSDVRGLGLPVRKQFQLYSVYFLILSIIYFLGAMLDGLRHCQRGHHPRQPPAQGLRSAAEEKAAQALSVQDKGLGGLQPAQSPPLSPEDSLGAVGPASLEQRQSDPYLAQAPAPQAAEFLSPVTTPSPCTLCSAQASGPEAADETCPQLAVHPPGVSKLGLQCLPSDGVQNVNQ
Sequence of UniProt P35244 (P35244 whole entry, looked up): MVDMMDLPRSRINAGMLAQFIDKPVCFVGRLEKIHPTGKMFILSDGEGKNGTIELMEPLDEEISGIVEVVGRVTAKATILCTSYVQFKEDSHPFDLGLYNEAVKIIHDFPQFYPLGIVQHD
Sequence of UniProt Q5T160 (Q5T160 whole entry, looked up): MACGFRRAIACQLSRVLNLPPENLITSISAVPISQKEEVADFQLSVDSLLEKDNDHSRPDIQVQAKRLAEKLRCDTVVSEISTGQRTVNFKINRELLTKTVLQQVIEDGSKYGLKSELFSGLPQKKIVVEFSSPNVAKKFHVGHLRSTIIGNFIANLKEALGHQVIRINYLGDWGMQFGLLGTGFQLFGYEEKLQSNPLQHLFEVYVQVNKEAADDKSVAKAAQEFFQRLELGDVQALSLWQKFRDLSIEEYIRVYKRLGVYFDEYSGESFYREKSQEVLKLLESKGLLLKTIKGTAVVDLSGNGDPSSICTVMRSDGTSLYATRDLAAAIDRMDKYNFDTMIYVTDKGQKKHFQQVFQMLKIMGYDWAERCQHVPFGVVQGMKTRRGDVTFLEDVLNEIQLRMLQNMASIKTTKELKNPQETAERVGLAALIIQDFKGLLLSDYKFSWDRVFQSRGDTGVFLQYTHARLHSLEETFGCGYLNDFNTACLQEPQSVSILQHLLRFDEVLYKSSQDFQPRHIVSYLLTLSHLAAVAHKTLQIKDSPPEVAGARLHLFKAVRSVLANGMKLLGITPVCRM
Sequence of UniProt O15127 (O15127 whole entry, looked up): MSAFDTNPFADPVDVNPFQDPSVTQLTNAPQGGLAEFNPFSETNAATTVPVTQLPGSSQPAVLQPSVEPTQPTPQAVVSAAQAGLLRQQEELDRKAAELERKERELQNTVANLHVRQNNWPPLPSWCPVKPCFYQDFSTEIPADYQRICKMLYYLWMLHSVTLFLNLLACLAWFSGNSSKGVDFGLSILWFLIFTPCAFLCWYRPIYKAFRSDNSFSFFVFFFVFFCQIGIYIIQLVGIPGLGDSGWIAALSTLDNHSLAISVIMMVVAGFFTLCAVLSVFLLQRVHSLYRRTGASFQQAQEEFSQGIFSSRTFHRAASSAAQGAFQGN
Sequence of UniProt Q8IZV5 (Q8IZV5 whole entry, looked up): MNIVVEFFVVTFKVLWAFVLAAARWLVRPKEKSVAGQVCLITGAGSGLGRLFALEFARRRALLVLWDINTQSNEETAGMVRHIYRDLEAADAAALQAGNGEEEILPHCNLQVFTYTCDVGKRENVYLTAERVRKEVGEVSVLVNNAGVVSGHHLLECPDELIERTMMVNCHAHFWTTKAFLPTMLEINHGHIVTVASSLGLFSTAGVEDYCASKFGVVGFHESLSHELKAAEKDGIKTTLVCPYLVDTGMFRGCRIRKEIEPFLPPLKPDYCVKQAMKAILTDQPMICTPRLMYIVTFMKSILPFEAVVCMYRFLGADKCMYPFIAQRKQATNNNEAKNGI
Sequence of UniProt Q9BQY4 (Q9BQY4 whole entry, looked up): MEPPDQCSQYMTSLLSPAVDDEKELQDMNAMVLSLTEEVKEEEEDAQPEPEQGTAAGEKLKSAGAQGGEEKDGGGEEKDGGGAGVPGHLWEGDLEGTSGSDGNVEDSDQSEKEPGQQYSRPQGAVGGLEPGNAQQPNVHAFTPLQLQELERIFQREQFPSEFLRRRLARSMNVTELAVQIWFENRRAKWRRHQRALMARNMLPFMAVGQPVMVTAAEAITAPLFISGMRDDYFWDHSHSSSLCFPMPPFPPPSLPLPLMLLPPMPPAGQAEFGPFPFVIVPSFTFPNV

Compound in one assay: CCN(CC)Cc1ccc2cc(COC(=O)Nc3ccc(C(=O)NO)cc3)ccc2c1 [givinostat]
The assay is described as follows: log2 fold change, soluble protein after heating vs DMSO (PISA); higher = thermal stabilisation; K562 cells, 10 uM, 30 min; active = over 0.2 and 3.5 SD of the protein, either way, in both replicates (recomputed). An outline of the steps: (§1)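 K562 cells at 2×10^6 cells/mL were given 10 μM compound for 30 min. Aliquots then went through 3 min of heating across 48°C-58°C, were pooled, and were extracted in PBS with 0.5% NP-40 at 4°C, and the supernatant after 21,000xg for 90 min was quantified by TMTpro 16plex LC-MS/MS with channel sums equalised. Thermal stability relative to control samples, from duplicates, is given as log2 fold change.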
SERINC1 (UniProt Q9NRX5): the log2 fold change was 0.05.
Take SCO2 (UniProt O43819): the log2 fold change is 0.03.
Turning to SELENOH (UniProt Q8IZQ5), the log2 fold change is 0.024.
On to RPS25 (UniProt P62851), for which the log2 fold change was 0.042.
Still for that read-out and setting: the figure for RTF2 (UniProt Q9BY42) is 0.017.
The same measure, in the same setting: the result for RAB5IF isoform 5 (UniProt Q9BUV8) reads -0.007; that for SIK3 (UniProt H0Y4E8), 0.098; that for RUFY3 isoform 3 (UniProt Q7L099), 0.021.
On to RCOR3 isoform 3 (UniProt Q9P2K3), for which the log2 fold change was 0.075.

Compound in another assay: CCN(CCCOc1ccc2c(Nc3cc(CC(=O)Nc4cccc(F)c4)[nH]n3)ncnc2c1)CCOP(=O)(O)O [barasertib]
The assay is described as above. An outline of the steps:
as §1
For RARS2 (UniProt Q5T160), the log2 fold change was 0.017.
As to RRP36 (UniProt Q96EU6), the log2 fold change was -0.218.
Still for that read-out and setting: the figure for RCOR1 (UniProt Q9UKL0) is 0.01; for RBM48 isoform 2 (UniProt Q5RL73) it is -0.069; for RPS18 (UniProt P62269) it is -0.067.
With RPA3 (UniProt P35244), the log2 fold change was 0.066.
Regarding RPS6KA3 (UniProt P51812), the log2 fold change was 0.06.
For the target RHOXF2 (UniProt Q9BQY4), the log2 fold change was 0.033.
On the same count and under the same terms, the figure for SCAMP2 (UniProt O15127) is -0.029; for SAMD4B (UniProt Q5PRF9) it is 0.157; for RAD50, A0A494C0Y7 it is -0.171.
The same measure, in the same setting: the figure for RNF167 (UniProt Q9H6Y7) is 0.018; for SLC19A1 (UniProt P41440) it is -0.011; for RHOA (UniProt P61586) it is 0.026.
On the same count and under the same terms, the result for RNPEP (UniProt Q9H4A4) reads 0.036; that for RAB3IL1 (UniProt E9PK89), -0.014; that for RDH10 (UniProt Q8IZV5), 0.011.
Turning to RAF1 isoform 2 (UniProt P04049), the log2 fold change is 0.044.
RBBP6 (UniProt Q7Z6E9): the log2 fold change is -0.018.
On the same count and under the same terms, the result for ROCK1 (UniProt Q13464) reads 0.021.
On the same count and under the same terms, the figure for RUFY1 (UniProt Q96T51) is 0.027; for SCAMP2 (UniProt H3BUB6) it is 0.034.
Same read-out and setting: the figure for RAD51 (UniProt Q06609) is 0.016; for SERINC1 (UniProt Q9NRX5) it is 0.002; for SCO2 (UniProt O43819) it is 0.153.
In the case of SELENOH (UniProt Q8IZQ5), the log2 fold change is -0.031.
On the same count and under the same terms, the result for RPS25 (UniProt P62851) reads -0.075; that for RTF2 (UniProt Q9BY42), 0.072; that for RAB5IF isoform 5 (UniProt Q9BUV8), -0.003.
On the same count and under the same terms, the result for RPAIN isoform 8 (UniProt Q86UA6) reads 0.029.
On the same count and under the same terms, the figure for RCOR3 isoform 3 (UniProt Q9P2K3) is 0.098.

Compound in another assay: CC[C@@H]1C(=O)N(C)c2cnc(Nc3ccc(C(=O)NC4CCN(C)CC4)cc3OC)nc2N1C1CCCC1
The description is as above. Summed up: as §1
For RARS2 (UniProt Q5T160), the log2 fold change was -0.121.
For RRP36 (UniProt Q96EU6), the log2 fold change was 0.217.
The same measure, in the same setting: the figure for RCOR1 (UniProt Q9UKL0) is 0.116; for RPS18 (UniProt P62269) it is 0.158; for RPA3 (UniProt P35244) it is -0.006.
Still for that read-out and setting: the result for RHOXF2 (UniProt Q9BQY4) reads 0.014; that for SCAMP2 (UniProt O15127), -0.009.
With RAD50, A0A494C0Y7, the log2 fold change is 0.077.
On the same count and under the same terms, the figure for SLC19A1 (UniProt P41440) is 0.08.
The same measure, in the same setting: the result for SH2D1B (UniProt O14796) reads -0.068.
Still for that read-out and setting: the result for RHOA (UniProt P61586) reads -0.098; that for RNPEP (UniProt Q9H4A4), 0.015.
Consider RAB3IL1 (UniProt E9PK89), for which the log2 fold change was -0.012.
As for RDH10 (UniProt Q8IZV5), the log2 fold change is 0.068.
Still for that read-out and setting: the figure for RAF1 isoform 2 (UniProt P04049) is 0.135; for RBBP6 (UniProt Q7Z6E9) it is -0.061; for ROCK1 (UniProt Q13464) it is -0.005.
The same measure, in the same setting: the result for RUFY1 (UniProt Q96T51) reads -0.145; that for SCAMP2 (UniProt H3BUB6), -0.015.
Same read-out and setting: the figure for RAD51 (UniProt Q06609) is 0.013.
On to SERINC1 (UniProt Q9NRX5), for which the log2 fold change is 0.001.
Same read-out and setting: the result for SCO2 (UniProt O43819) reads -0.109; that for SELENOH (UniProt Q8IZQ5), 0.001.
On the same count and under the same terms, the result for RPS25 (UniProt P62851) reads 0.063; that for RTF2 (UniProt Q9BY42), -0.18.
Consider RAB5IF isoform 5 (UniProt Q9BUV8), for which the log2 fold change was -0.025.
On to SIK3 (UniProt H0Y4E8), for which the log2 fold change was 0.032.
Still for that read-out and setting: the figure for RUFY3 isoform 3 (UniProt Q7L099) is -0.135; for RCOR3 isoform 3 (UniProt Q9P2K3) it is 0.005.
